Experimental data: PubChem BioAssay (EPA / NIEHS)
Where a structure was tested more than once in an assay, its records may differ in their call. Activity calls are given as the source filed them. How the source made its calls: active means hit-call score of the fitted dose curve at least 0.9, where 1 is the maximum; inactive means score below 0.9.

assay: ATG_AP_2_CIS: Attagene CIS-FACTORIAL HepG2 Assay for human Activator Protein 2 (AP-2) (AID 2282932); details: HepG2 AP-2 cis-reporter, Attagene transcription factor profiling; actives raise or lower the signal
Description: ATG_CIS is a cell-based, multiplexed-readout assay that uses HepG2, a human liver cell line, with measurements taken at 24 hours after chemical dosing in a 24-well plate.ATG_AP_2_CIS is one of 52 assay component(s) measured or calculated from the ATG_CIS assay. It is designed to make measurements of mRNA induction, a form of inducible reporter, as detected with fluorescence intensity signals by Reverse transcription polymerase chain reaction (RT-PCR) and Capillary electrophoresis technology.Data from the assay component ATG_AP_2_CIS was analyzed into 1 assay endpoint. This assay endpoint, ATG_AP_2_CIS, was analyzed with bidirectional fitting relative to DMSO as the negative control and baseline of activity. Using a type of inducible reporter, measures of mRNA for gain or loss-of-signal activity can be used to understand the reporter gene at the transcription factor-level as they relate to the gene TFAP2A and TFAP2B and TFAP2D. Furthermore, this assay endpoint can be referred to as a primary readout, because this assay has produced multiple assay endpoints where this one serves a reporter gene function. To generalize the intended target to other relatable targets, this assay endpoint is annotated to the dna binding intended target family, where the subfamily is basic helix-turn-helix leucine zipper.
Human liver HepG2 cells are transiently transfected with multiple reporter transcription units (MRTUs) in 6-well plates using FuGene 6 reagent (Roche; 3 ml FuGene/1 mg DNA). The MRTU constructs are regulated by a cis-regulating element (promoter). […] A major difference between the CIS and TRANS system is that in CIS activities of endogenous TFs are measured, whereas the TRANS assay evaluates changes in activities of exogenous, chimeric NR-Gal4 proteins. […] At the end of 24 hour incubation, total RNA was isolated using TriZol reagent (Invitrogen). The isolated RNA is then reverse-transcribed using oligo(dT) primer and Mo-MLV reverse transcriptase (Invitrogen) with DNAse I (Ambion) treatment for 30 min. The one-tenth of the produced cDNA was amplified by PCR using Taq DNA polymerase (Invitrogen) and two reporter sequence-specific primers. The PCR products were fluorescently labeled by primer extension with 6-arboxyfluorescein (6-FAM) 5'-labeled reporter sequence-specific primer (2 min at 95 C, 20 s at 68 C and 10 min at 72 C) and these products were digested with 5U of HpaI (New England Biolabs) for 2h at 37 C. The fragments were purified using Qiaquick PCR columns (Qiagen), analyzed on an ABI 3130xL genetic analyzer (Applied Biosystems) with peak positions identified by using a set of X-rhodamine (ROX)-labeled MapMarker1000 molecular weight standards (BioVentures). The raw capillary electrophoresis data was processed using Attagraph software (Attagene).

Q: With CCCCCCCCCl as the compound, how does the outcome read?
A: Its outcome is “inactive”.

Q: For CCC(=O)c1ccccc1, which outcome is on record?
A: The outcome was “inactive”.

Q: Which outcome does the source give for CC1(C)Cc2cccc(O)c2O1 here?
A: The outcome was “inactive”.

Q: Which outcome does the source give for C=CC(=O)N(C)C here?
A: Its outcome is “inactive”.

Q: For COc1ccc(OC)c(C=O)c1, which outcome is on record?
A: Its outcome is “inactive”.

Q: Which outcome does the source give for C[C@]12CC[C@H](O)CC1=CC[C@@H]1[C@@H]2CC[C@]2(C)C(=O)CC[C@@H]12 here?
A: The outcome was “inactive”.

Q: Which outcome does the source give for O=[N+]([O-])c1c(Cl)c(Cl)cc(Cl)c1Cl here?
A: Its outcome is “inactive”.

Q: For COC[C@H](C)N(C(=O)CCl)c1c(C)csc1C, which outcome is on record?
A: The outcome was “inactive”.

Q: For Cc1cc(Cl)ccc1O[C@H](C)C(=O)O, which outcome is on record?
A: The outcome was “inactive”.

Q: For CCOP(=S)(OCC)Oc1ccc(S(C)=O)cc1 (stereo not given), which outcome is on record?
A: Its outcome is “inactive”.

Q: For Cc1ccc(N)cc1Cl, which outcome is on record?
A: Its outcome is “inactive”.

Q: Which outcome does the source give for Clc1ccc(COC(Cn2ccnc2)c2ccc(Cl)cc2Cl)cc1 (stereo not given) here?
A: Its outcome is “inactive”.

Q: With O=C1C2(Cl)C3(Cl)C4(Cl)C(Cl)(Cl)C5(Cl)C3(Cl)C1(Cl)C5(Cl)C24Cl (stereo not given) as the compound, how does the AC50 read?
A: Its AC50 is 18.4 µM (active).

Q: And the outcome?
A: Its outcome is “inactive”.

Q: With c1ccc(N=NNc2ccccc2)cc1 as the compound, how does the outcome read?
A: The outcome was “inactive”.

Q: With CC(C)c1ccc(CO)cc1 as the compound, how does the outcome read?
A: Its outcome is “inactive”.

Q: Which outcome does the source give for O=P(O)(O)CN(CP(=O)(O)O)CP(=O)(O)O here?
A: The outcome was “inactive”.

Q: With C=CCc1ccc(OC)cc1 as the compound, how does the outcome read?
A: The outcome was “inactive”.

Q: Which AC50 does the source give for CC(=O)c1cc(C(C)(C)C)cc2c1CCC2(C)C here?
A: The AC50 was 161 µM (active).

Q: For Nc1ccc(N=Nc2ccc(-c3ccc(N=Nc4c(S(=O)(=O)O)cc5cc(S(=O)(=O)O)c(N=Nc6ccccc6)c(O)c5c4N)cc3)cc2)c(N)c1, which outcome is on record?
A: Its outcome is “inactive”.

Q: With CCCCP(CCCC)CCCC as the compound, how does the outcome read?
A: The outcome was “inactive”.

Q: For O=Cc1cccc(Oc2ccccc2)c1, which outcome is on record?
A: The outcome was “inactive”.

Q: Which outcome does the source give for O=[N+]([O-])c1ccc2c3c(cccc13)CC2 here?
A: Its outcome is “inactive”.

Q: Which AC50 does the source give for CCOC(=O)/C=C(C)/C=C/C[C@@H](C)CCCC(C)C here?
A: Its AC50 is 46.9 µM (active).

Q: For O=C(O)Cc1ccccc1, which outcome is on record?
A: Its outcome is “inactive”.

Q: With COP(=S)(OC)Oc1c(Cl)cc(C)cc1Cl as the compound, how does the outcome read?
A: Its outcome is “inactive”.

Q: Which outcome does the source give for CC(C)(C)CC(C)(C)c1ccc(O)cc1 here?
A: The outcome was “inactive”.

Q: Which outcome does the source give for CCNc1nc(NC(C)(C)C)nc(SC)n1 here?
A: The outcome was “inactive”.

Q: With CCc1ccccc1N as the compound, how does the outcome read?
A: Its outcome is “inactive”.

Q: For O=S(=O)(c1ccc(Cl)cc1)c1ccc(Cl)cc1, which outcome is on record?
A: Its outcome is “inactive”.

Q: Which outcome does the source give for Nc1cccc(Cl)c1 here?
A: Its outcome is “inactive”.

Q: For CCSC(C)CC1CC(=O)C(C(CC)=NOC/C=C/Cl)=C(O)C1 (stereo not given), which outcome is on record?
A: Its outcome is “inactive”.

Q: With CC1(C)CCC(Cc2ccc(Cl)cc2)C1(O)Cn1cncn1 (stereo not given) as the compound, how does the outcome read?
A: The outcome was “inactive”.

Q: For ClCc1cccnc1, which outcome is on record?
A: Its outcome is “inactive”.

Q: Which outcome does the source give for ClCC(Cl)CCl here?
A: The outcome was “inactive”.

Q: What does the source list for O=C(O)C(F)(F)C(F)(F)C(F)(F)C(F)(F)C(F)(F)C(F)(F)C(F)(F)C(F)(F)C(F)(F)C(F)(F)F?
A: outcome: inactive; AC50: 55.8 µM (active)

Q: With COC(=O)c1sccc1S(=O)(=O)NC(=O)Nc1nc(C)nc(OC)n1 as the compound, how does the outcome read?
A: The outcome was “inactive”.

Q: For Cn1sc(Cl)cc1=O, which outcome is on record?
A: The outcome was “inactive”.

Q: Which outcome does the source give for CC(C)CCCCCCOC(=O)c1ccccc1C(=O)OCCCCCCC(C)C here?
A: Its outcome is “inactive”.
